# Results reported in PubChem BioAssay AID1490 (National Center for Advancing Translational Sciences (NCATS), 2009).
# Hit rate of the full screen: of about 310,000 compounds, about 11,000 (3.5%) were called active. Another 4% or so got no clear call; they are omitted. Calls follow the shape of the dose curve; as a rule, active = well fitted inhibition curve with a large enough effect; inconclusive = small, poorly fitted or top-dose-only effect, or another doubt; inactive = no such curve, though single readings can be large or run the other way. The full list was thinned out, with actives kept by preference.
# Target: 4'-phosphopantetheinyl transferase ffp (Bacillus subtilis) (UniProt Q9F4F7)
# Test: qHTS Assay for Inhibitors of Bacillus subtilis Sfp phosphopantetheinyl transferase (PPTase);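 also: the enzyme is Sfp with the accession as filed and its product quenches rhodamine fluorescence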;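 as to largest response in the series, negative = inhibition: 0% = enzyme reaction without inhibitor and -100% = no enzyme wells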
# Conditions: Biochemical Sfp PPTase activity
# Method in brief: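 Sfp 15 nM + cpd, 15 min RT; start w/ rhodamine-CoA 5 uM, BHQ-2-YbbR 12.5 uM (final); 50 mM Hepes pH 7.6, 10 mM MgCl2, 0.01% NP-40, 0.01% BSA; read 525/598 nm at 0 and 30 min.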
# Potency is read from the fitted curve at half-maximal effect.
SMILES,"largest response in the series, negative = inhibition",Potency
CC(Sc1sc(=S)sc1SC(C)C(=O)O)C(=O)O (stereo not drawn),,79.4 µM (active)
FC(F)(F)C1CCCN(c2nsc3ccccc23)C1 (stereo not drawn),,15.8 µM (active)
CC(C)(C)c1cc[n+](-c2[nH]c(=O)sc2/C=N/N=C(\[O-])c2ccccc2)cc1,-4.09% (inactive),
COc1ccc(N2CCN(S(=O)(=O)c3ccc4c(c3)N(C(C)=O)CCO4)CC2)cc1,11.9% (inactive),
COC(=O)Nc1ccc(S(=O)(=O)Nc2cc(OC)nc(OC)n2)cc1,-10.4% (inactive),
O=c1c2cc(Br)ccc2nc(-c2cccc(Cl)c2)n1O,10.6% (inactive),
COc1ccc(/C=C/c2c(-c3cccc(C)c3)oc3ccc(-c4ccc5c(c4)OCO5)cc23)cc1,1.24% (inactive),
O=[N+]([O-])c1cccc(/C=N/Nc2ncc(Br)cn2)c1,16.8% (inactive),
CCOc1ccc(N2C(=O)CC(N(O)c3ccccc3)C2=O)cc1 (stereo not drawn),-14.7% (inactive),
CN1C(=O)C(CC(=O)Nc2ccccc2)S/C1=N/c1nccs1 (stereo not drawn),15.1% (inactive),
COc1ccc(CNC(=O)CN(c2ccc(OC)c(Cl)c2)S(=O)(=O)c2ccc(C)cc2)cc1,17.9% (inactive),
CC1CCN(C2=NC(=O)/C(=C/c3ccc(O)cc3)S2)CC1,14% (inactive),
COc1ccc(NC(=O)c2sc3nc(C)nc(N4CCN(c5ccccn5)CC4)c3c2C)c(OC)c1,-8.26% (inactive),
CC(NC(=O)c1ccco1)c1ccc2c(c1)OCO2 (stereo not drawn),11.2% (inactive),
CC(C)C(N)C(=O)OCCOCn1cnc2c(=O)[nH]c(N)nc21 (stereo not drawn),-9.12% (inactive),
S=c1[nH]nc(-c2cccs2)n1/N=C/c1cn(-c2ccccc2)nc1-c1ccc(Cl)cc1,-17.4% (inactive),
CCn1c(SCC(=O)Nc2ccc(Br)cc2)nc2sc3c(c2c1=O)CCN(C)C3,2.9% (inactive),
CC(=O)c1sc(NC(=O)C2=NN(c3ccccc3)C(=O)CC2)nc1C,,79.4 µM (active)
O=S(=O)(Nc1ccc2nc(-c3ccco3)[nH]c2c1)c1ccccc1,,28.2 µM (active)
Cc1ccc(C(=O)OCC(=O)NC(=O)Cc2ccccc2)c(O)c1,15.9% (inactive),
CCN(CC)C(=O)COc1coc(CN2CCN(Cc3ccccc3)CC2)cc1=O,12.6% (inactive),
Cc1cccc(NC(=O)/C(=C\c2ccco2)NC(=O)c2ccccc2)c1,,50.1 µM (active)
O=C(Nc1ccccc1Cl)Nn1cnnc1,10.7% (inactive),
CCOc1ccc2nc(NCCNC(=O)C(C)(C)C)c(C)cc2c1,17.3% (inactive),
Cc1c(C)c(C)c2[nH]c(=S)[nH]c2c1C,7.86% (inactive),
COc1cc(C2C(C(=O)c3ccco3)=C(O)C(=O)N2c2cc(C)on2)ccc1OCc1ccccc1 (stereo not drawn),0.107% (inactive),

SMILES,"largest response in the series, negative = inhibition",Potency
CCOC(=O)CSC1=C(C#N)C(c2sccc2C)CC(=O)N1 (stereo not drawn),10.2% (inactive),
CN1CCN(Cc2c(C(=O)N3CCc4ccccc4C3)nc3ccc(Cl)cn23)CC1,-5.24% (inactive),
FC(F)(F)Oc1ccc(NC(=S)NCc2ccccc2)cc1,7.74% (inactive),
CSc1nsc(SC)c1NC(=O)OC1CCCCC1,,56.2 µM (active)
CN1CCN(C(=O)c2cnn(-c3ccccc3)c2NC(=O)c2ccc([N+](=O)[O-])cc2)CC1,1.55% (inactive),
COc1ccc(-c2cc(C(=O)N(C)Cc3ccccc3)c3ccccc3n2)cc1,-16.8% (inactive),
NC(=O)c1c(NC(=O)CSc2nnc(-c3ccco3)n2N)sc2c1CCCC2,,5.62 µM (active)
O=C(O)c1cc([N+](=O)[O-])c(Nc2cccc3ccccc23)c([N+](=O)[O-])c1,-7.55% (inactive),
O=C(CSc1ncn[nH]1)Nc1ccnc2ccccc12,12.4% (inactive),
CC1=C(C(=O)Nc2ccccc2)C(c2ccco2)C(C#N)=C(SCC(N)=O)N1 (stereo not drawn),-0.0015% (inactive),
Cc1ccc(C(=O)CNc2ccc(F)cc2)cc1,-8.3% (inactive),
CCOC(=O)c1sc(=S)n2c1[nH]c(=O)c1ccc(C(=O)OC)cc12,,15.8 µM (active)
CCn1c(-c2ccncc2)n[nH]c1=S,,39.8 µM (active)
CC1=C(C(=O)OC2CCCCC2)C(c2ccccc2F)NC(=O)N1 (stereo not drawn),7.52% (inactive),
NS(=O)(=O)c1ccc(NC(=S)N2CCCC2)cc1,13.2% (inactive),
Cc1cccc(NC(=O)c2sc3nc(N4CCOCC4)c4c(c3c2N)CCCC4)c1,,17.8 µM (active)
CCOc1cc(/C=N/O)ccc1OCc1ccccc1F,2.28% (inactive),
COc1ccc(C(C)NC(=O)C23CC4CC(CC(C4)C2)C3)cc1 (stereo not drawn),5.95% (inactive),
CC(=O)c1c(-c2ccccc2)c2ccccc2[nH]c1=O,28.5% (inactive),
COc1ccc(N(C(=O)c2cccnc2)S(=O)(=O)c2ccc(OC)c(OC)c2)cc1,3.04% (inactive),
Cn1c(=O)n(C)c2cc(S(=O)(=O)Nc3ccc(F)cc3)ccc21,7.57% (inactive),
CC(C)=CCc1c(O)c(CC=C(C)C)c2occ(-c3ccc(O)cc3)c(=O)c2c1O,-6.29% (inactive),
O=S(=O)(c1ccccc1)N(Cc1cccc(F)c1)c1ccccc1,13.8% (inactive),
O=C(NCc1ccco1)/C(=C/c1ccco1)NC(=O)c1ccccc1,-7.6% (inactive),
Cc1ccccc1N1CCN(CCCN2C(=O)C3CCCCN3C2=O)CC1 (stereo not drawn),17.8% (inactive),
N=C(N)SCc1cccc2ccccc12,-0.359% (inactive),

SMILES,"largest response in the series, negative = inhibition",Potency
CC(=O)Nc1cccc(NC(=O)CSc2nccn2Cc2ccc(F)cc2)c1,11.3% (inactive),
Cc1cccc(N2C(=O)SC(SC(=Nc3ccccc3)Nc3ccccc3)C2=O)c1 (stereo not drawn),,10 µM (active)
O=C(Nc1nnc(C2=COCCO2)o1)c1ccc([N+](=O)[O-])s1,5.3% (inactive),
O=C(Nc1nc2ccc([N+](=O)[O-])cc2s1)c1ccc(S(=O)(=O)N2CCCc3ccccc32)cc1,-0.333% (inactive),
CN1CCN(c2ncc3nc(-c4ccc(Cl)cc4)c(=O)n(-c4ccccc4)c3n2)CC1,-4.61% (inactive),
NC(=O)C1CCCN(CC(=O)N2CCN(c3ccccc3)CC2)C1 (stereo not drawn),19% (inactive),
Fc1ccc(COc2ccc(-c3nnco3)cc2)cc1,12.8% (inactive),
CCN(CC(=O)NC(=O)NCc1ccccc1)Cc1nc2ccccc2c(=O)[nH]1,-53% (inactive),
O=Cc1c(Nc2ccccc2Cl)nc2ccccn2c1=O,,31.6 µM (active)
Cc1c(Cl)cccc1NC(=S)NCc1ccc2c(c1)OCO2,0.527% (inactive),
O=C(Nc1ccc(NC(=O)c2ccco2)c(Cl)c1)c1cccc([N+](=O)[O-])c1,5.01% (inactive),
Cc1cc(C)cc(Oc2c(C(F)(F)F)oc3cc(OCC(=O)O)ccc3c2=O)c1,5.59% (inactive),
c1csc(-c2cn3c(n2)SCC3)c1,,79.4 µM (active)
COc1cc(S(=O)(=O)Nc2ncn[nH]2)ccc1Cl,-14.8% (inactive),
CCCCOc1ccc(-c2ncc(C(=O)OCC)c(N)n2)cc1,3.34% (inactive),
O=C(O)CC/C(=C\c1cc2c(cc1Br)OCO2)c1nc2ccccc2s1,,50.1 µM (active)
O=C(NC(=S)Nc1ccc(Cl)cc1Cl)C1CC1,8.51% (inactive),
O=C(NCCCO)c1cc2c([nH]c3ccccc32)c(-c2ccc(F)cc2)n1,-19.4% (inactive),
CCC(CC)C(=O)Nc1c2c(nn1-c1ccc(C)cc1)CS(=O)(=O)C2,4.15% (inactive),
CCOC(=O)N1CCN(S(=O)(=O)N2CCCC(C(=O)NCCCN3CCC(C)CC3)C2)CC1 (stereo not drawn),6.69% (inactive),
Cc1cc(N2CCN(S(=O)(=O)c3ccc(C)c(C)c3)CC2)c2ccccc2n1,-20.8% (inactive),
CCOC(=O)C1=C(C)Nc2sc(C(=O)c3ccc(Br)cc3)c(N)c2C1c1ccc(C(=O)OC)cc1 (stereo not drawn),15.8% (inactive),
CCOC(=O)CC1=CC(=O)Nc2ccccc2N1,-6.73% (inactive),
O=C(CNC(=O)c1ccccc1)Oc1ccc([N+](=O)[O-])cc1,7.55% (inactive),
COc1cccc(OCC(=O)Nc2ccccc2C(N)=O)c1,10.7% (inactive),
COc1cc(C(C(=O)NC2CCCC2)N(Cc2ccccc2)C(=O)c2snc(C(N)=O)c2N)ccc1O (stereo not drawn),4.51% (inactive),
